Results as given in PubChem BioAssay (NCATS).
Records with an inconclusive call do not appear. Activity calls are given as the source filed them. Calls follow the shape of the dose curve; as a rule, active = well fitted curve in the direction sought with a large enough effect; inconclusive = small, poorly fitted or top-dose-only effect, or another doubt; inactive = no such curve, though single readings can be large; an effect the other way counts as inactive or inconclusive.

Tests used:
[1] = biological target: Lysine-specific demethylase 5B (Homo sapiens) (UniProt Q9UGL1); assay: Optimization screen for KDM5B Histone Demethylases FDH coupled qHTS against the LOPAC library (AID 1347166)
Sequence of Lysine-specific demethylase 5B (Homo sapiens) (Q9UGL1 whole entry, looked up): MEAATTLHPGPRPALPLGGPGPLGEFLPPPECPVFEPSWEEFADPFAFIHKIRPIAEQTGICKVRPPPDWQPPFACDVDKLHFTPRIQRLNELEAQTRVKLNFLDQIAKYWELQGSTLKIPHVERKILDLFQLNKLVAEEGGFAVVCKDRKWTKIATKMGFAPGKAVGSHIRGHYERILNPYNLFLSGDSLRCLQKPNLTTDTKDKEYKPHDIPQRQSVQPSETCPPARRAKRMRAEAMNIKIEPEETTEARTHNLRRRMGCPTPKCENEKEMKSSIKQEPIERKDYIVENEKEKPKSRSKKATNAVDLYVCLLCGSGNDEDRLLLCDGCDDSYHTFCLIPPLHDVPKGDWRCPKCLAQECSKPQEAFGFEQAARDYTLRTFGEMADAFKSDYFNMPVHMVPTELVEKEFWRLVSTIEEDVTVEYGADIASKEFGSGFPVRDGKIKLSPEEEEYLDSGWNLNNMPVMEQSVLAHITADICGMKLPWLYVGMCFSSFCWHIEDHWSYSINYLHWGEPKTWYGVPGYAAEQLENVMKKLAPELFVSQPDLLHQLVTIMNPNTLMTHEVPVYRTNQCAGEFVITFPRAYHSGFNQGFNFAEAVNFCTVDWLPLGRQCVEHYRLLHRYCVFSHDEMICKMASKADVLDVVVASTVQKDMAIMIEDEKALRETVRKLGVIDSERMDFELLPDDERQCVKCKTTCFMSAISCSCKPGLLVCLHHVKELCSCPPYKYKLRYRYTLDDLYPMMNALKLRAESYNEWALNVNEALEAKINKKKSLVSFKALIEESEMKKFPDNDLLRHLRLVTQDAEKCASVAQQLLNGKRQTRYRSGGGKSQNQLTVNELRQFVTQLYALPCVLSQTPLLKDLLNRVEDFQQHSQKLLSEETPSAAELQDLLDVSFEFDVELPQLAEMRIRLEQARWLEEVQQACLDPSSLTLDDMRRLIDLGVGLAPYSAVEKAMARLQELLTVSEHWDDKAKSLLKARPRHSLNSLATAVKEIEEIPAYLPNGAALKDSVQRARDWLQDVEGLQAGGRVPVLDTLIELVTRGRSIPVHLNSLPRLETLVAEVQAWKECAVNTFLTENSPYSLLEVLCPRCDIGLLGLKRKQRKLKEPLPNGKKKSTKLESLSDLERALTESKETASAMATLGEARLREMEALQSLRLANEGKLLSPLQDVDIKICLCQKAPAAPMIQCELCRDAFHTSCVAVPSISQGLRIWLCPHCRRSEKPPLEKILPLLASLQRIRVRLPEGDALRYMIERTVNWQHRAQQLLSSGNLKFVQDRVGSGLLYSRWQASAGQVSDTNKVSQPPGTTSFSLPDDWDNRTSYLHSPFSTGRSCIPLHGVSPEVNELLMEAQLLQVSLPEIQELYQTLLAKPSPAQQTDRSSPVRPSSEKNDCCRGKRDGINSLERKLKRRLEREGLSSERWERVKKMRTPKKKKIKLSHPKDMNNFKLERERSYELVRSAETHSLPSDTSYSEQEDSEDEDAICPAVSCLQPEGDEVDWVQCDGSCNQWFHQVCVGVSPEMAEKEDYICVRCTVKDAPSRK
How it was run: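 KDM5BDeltaAP (200nM final) in 50mM HEPES pH 7.5, 0.01% Tween-20 was preincubated with compound for 10 min at room temperature. A substrate mix of 12.5uM H3K4Me3, 25uM a-ketoglutarate, ascorbate, Fe2+, NAD+ and formaldehyde dehydrogenase was then added. NADH fluorescence (340/450 nm) was read initially and after 30 min.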

[2] = qHTS to identify inhibitors of the type 1 interferon - major histocompatibility complex class I in skeletal muscle: primary screen against the NCATS LOPAC collection (AID 1347405);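 also: lytic HiBiT luminescence reporting HLA-B protein level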
How it was run: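 After 24 h at 37 C with compounds (7-point, 1:4.3 dilutions, 46 uM top final) plus 4 ng/ml IFN-beta, luminescence from lytic HiBiT detection was measured. HLA-B*08:01 in C25cl48 myoblasts carried an endogenous C-terminal HiBiT tag; medium lacked dexamethasone.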

[3] = qHTS for inhibitors of adenylyl cyclases using a fission yeast platform: a pilot screen against the NCATS LOPAC library (AID 1347410)
How it was run: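 GFP from fbp1-GFP reporter, read by Acumen laser cytometry, indicates AC inhibition in fission yeast expressing AC9, GNAS and PDE4D2. Cells grown 18 h in the dark at 30C with compounds, final up to 57 uM.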

[4] = Validation qHTS assay for inhibitors of Activation Induced Cytidine Deaminase (AID): UDG Counterscreen signal (AID 1347427)
How it was run: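 Fluorescence at 560 nm excitation, 665 nm emission reports UDG signal after 250 mM NaOH (2x) addition and 30 min. Enzymes (AID 1 uM, UDG 2 U/mL, at 4/3x) preincubated 10 min with compound, then 4 h with 4x 250 nM DJC20/DJC23 substrate at room temperature.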

[5] = biological target: Single-stranded DNA cytosine deaminase (Homo sapiens) (UniProt Q9GZX7); assay: Validation qHTS assay for inhibitors of Activation Induced Cytidine Deaminase (AID): AID signal (AID 1347429)
Sequence of Single-stranded DNA cytosine deaminase (Homo sapiens) (Q9GZX7 whole entry, looked up): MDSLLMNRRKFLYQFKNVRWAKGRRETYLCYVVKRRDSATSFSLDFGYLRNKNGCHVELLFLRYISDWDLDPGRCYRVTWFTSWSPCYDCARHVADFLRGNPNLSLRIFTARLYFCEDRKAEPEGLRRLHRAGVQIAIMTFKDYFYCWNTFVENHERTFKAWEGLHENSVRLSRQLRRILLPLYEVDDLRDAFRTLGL
How it was run: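 Compounds (final up to 114 uM) preincubated with AID plus UDG; 250 nM DJC20/DJC23 substrate mix (4x stock) added, 4 hr at room temperature, then NaOH, 30 min. Read 1 fluorescence at 540 nm excitation, 590 nm emission.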

[6] = Primary qHTS for inhibitors of La Crosse Virus (LACV) - induced cell death in SH-SY5Y cells (AID 1508616);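 also: top concentration of the series differs between compounds; higher means more rescue of cells from virus-induced death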
How it was run: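 Rescue of virus-induced death was read as ATPLite luminescence after 6 days at 37C, scaled between DMSO wells with LACV and without virus. Cells were SH-SY5Y, 6000/well, infected at 0.01 MOI after compound addition.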

[7] = test system: Zika virus NS2B-NS3 protease (unlinked complex); assay: Primary screen GU Rhodamine qHTS for Zika virus inhibitors: Unlinked NS2B-NS3 protease assay (AID 1347159); also: nearly all actives have a fitted effect of over 60% in size
How it was run: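 Buffer 10 mM Tris-HCl pH 8.0, 0.01% Tween 20. Unlinked protease 25 nM; compound preincubation 15 min, RT, protected from light. Substrate Rhod110, 1.5 microM; ~15% conversion in 15 min.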

[8] = Confirmatory screen NINDS Rhodamine qHTS for Zika virus inhibitors (AID 1347161);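 also: purified Zika NS2B-NS3 protease with linked NS2B cofactor domain and Rhodamine110 peptide substrate; series mostly up to about 110 µM; nearly all actives have a fitted effect of over 60% in size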
How it was run: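 Purified NS2B-NS3 protease with the NS2B hydrophilic domain joined by a flexible linker (25 nM) in 10 mM Tris-HCl pH 8.0, 0.01% Tween 20, preincubated 15 min at RT with compound; Rhodamine110 peptide substrate 1.5 µM; fluorescence change over 15 min; 4-parameter Hill fit.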

[9] = Tertiary RLuc qRT-PCR qHTS assay for Zika virus inhibitors (AID 1347169); also: top concentration of the series differs between compounds; nearly all actives have a fitted effect of over 55% in size
How it was run: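 Orthogonal cell-based readout: luminescence measured 1-1.5 hrs after adding live-cell Renilla substrate to Vero cells that had been infected with ZIKV-RLuc (MOI 1-2) post-compound, incubated 48-72 hrs at 37 degrees C.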

[10] = biological target: Protein phosphatase 1D (Homo sapiens) (UniProt O15297); assay: RapidFire Mass Spectrometry qHTS Assay for Modulators of WT P53-Induced Phosphatase 1 (WIP1) (AID 1347424); also: series mostly up to about 63 µM
Sequence of Protein phosphatase 1D (Homo sapiens) (O15297 whole entry, looked up): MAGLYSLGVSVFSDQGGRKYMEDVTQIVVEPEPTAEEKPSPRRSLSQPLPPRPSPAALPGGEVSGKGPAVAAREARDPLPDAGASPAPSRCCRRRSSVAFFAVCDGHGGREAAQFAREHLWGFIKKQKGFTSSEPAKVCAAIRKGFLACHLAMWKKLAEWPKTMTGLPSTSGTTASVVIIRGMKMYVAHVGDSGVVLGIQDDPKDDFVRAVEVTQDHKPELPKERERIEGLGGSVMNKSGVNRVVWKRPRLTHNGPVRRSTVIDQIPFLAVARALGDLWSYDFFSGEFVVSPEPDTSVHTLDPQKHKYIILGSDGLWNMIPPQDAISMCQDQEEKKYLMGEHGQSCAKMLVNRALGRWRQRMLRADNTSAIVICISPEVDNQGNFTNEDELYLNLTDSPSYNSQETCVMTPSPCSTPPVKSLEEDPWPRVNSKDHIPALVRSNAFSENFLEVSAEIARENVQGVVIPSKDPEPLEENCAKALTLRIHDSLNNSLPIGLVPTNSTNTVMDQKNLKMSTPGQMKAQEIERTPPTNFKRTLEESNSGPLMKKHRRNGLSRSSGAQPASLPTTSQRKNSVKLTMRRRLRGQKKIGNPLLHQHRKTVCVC
How it was run: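 RapidFire MS readout of dephosphorylated VEPPL-S-QETFS product, with 1 uM isotope-labelled peptide standard. Reaction: 10 nM WIP1, 2 uM phosphopeptide substrate, 5 min, room temperature, after 1 h compound preincubation; stopped with 0.5% formic acid.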

[11] = biological target: Protein phosphatase 1D (Homo sapiens) (UniProt O15297); assay: Rhodamine-PBP qHTS Assay for Modulators of WT P53-Induced Phosphatase 1 (WIP1) (AID 1347425)
How it was run: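 Read-out: Rhodamine-PBP fluorescence (ex 525/em 598 nm) for released Pi, read each minute for 11 min after adding 10 uM VEPPL-pS-QETFS; signal taken as f1 minus pre-substrate f0. Enzyme 5 nM WIP1 with 1 hr room-temperature compound preincubation.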

[12] = qHTS to identify inhibitors of the type 1 interferon - major histocompatibility complex class I in skeletal muscle: primary screen against the NCATS Pharmaceutical Collection (AID 1347407);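 also: luminescence of HiBiT knocked into endogenous HLA-B as interferon-induced MHC class I level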
How it was run: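 Compounds […] were added to CRISPR-engineered HLA-B-HiBiT C25cl48 human myoblasts with 4.0 ng/ml IFN-beta. After 24 hrs at 37 C, cells were lysed and HiBiT luminescence measured.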

Measured: Potency

CN=C(N)NCCC[C@H](N)C(=O)O
inactive: [1] | [2] | [3] | [4] | [5] | [6]

C=C[C@H]1CN2CC[C@H]1C[C@H]2[C@H](O)c1ccnc2ccc(OC)cc12
inactive: [7] | [8] | [9] | [10] | [11] | [6]

CC(=O)Oc1ccc(C)cc1
inactive: [12] | [10] | [11]

CCO[C@@H]1O[C@H](C(COCc2ccccc2)OCc2ccccc2)[C@H](OCc2ccccc2)[C@H]1O (stereo not given in full)
inactive: [12] | [10] | [11] | [6]

Cc1cccc(C)c1NC(=O)c1ccccc1C(=O)O
inactive: [12] | [10] | [11]

CN(CCCN1c2ccccc2CCc2ccccc21)CC(=O)c1ccc(Cl)cc1
inactive: [12] | [10] | [11]

Cc1ccc2c(Br)cc(Br)c(O)c2n1
inactive: [12] | [10] | [11]

O=C(NCCc1c[nH]c2ccccc12)c1cccnc1
inactive: [12] | [10] | [11]

CCN(CC)CCNC(=O)c1cc(Br)c(N)cc1OC
inactive: [12] | [10] | [11]

CC1CCc2c(N3CCC(O)CC3)c(F)cc3c(=O)c(C(=O)O)cn1c23 (stereo not given)
inactive: [12] | [10] | [11]

CCc1nn(CCCN2CCN(c3cccc(Cl)c3)CC2)c(=O)n1CCOc1ccccc1
inactive: [12] | [10] | [11]

O=C(c1ccc(F)cc1)C1CCN(CCn2c(=S)[nH]c3ccccc3c2=O)CC1
inactive: [12] | [10] | [11]

CCOC(=O)C(C#N)=C(c1ccccc1)c1ccccc1
inactive: [12] | [10] | [11]

O=[N+]([O-])c1cccc(S(=O)(=O)NCCNS(=O)(=O)c2cccc([N+](=O)[O-])c2)c1
inactive: [12] | [10] | [11]

C[N+]12CCC(CC1)C(OC(=O)C(O)(c1ccccc1)c1ccccc1)C2 (stereo not given)
inactive: [12] | [10] | [11]

CC1(C)OC[C@@H]2O[C@@]3(C(=O)O)OC(C)(C)O[C@H]3[C@@H]2O1
inactive: [12] | [10] | [11]

CN1CCN(C2=Nc3ccccc3Sc3ccc(Cl)cc32)CC1
inactive: [12] | [10] | [11]

CCCCCCCCOc1ccc(C(=O)c2ccccc2)c(O)c1
inactive: [12] | [10] | [11]

CCCCC(CC)COC(=O)c1ccc(N(C)C)cc1 (stereo not given)
inactive: [12] | [10] | [11] | [6]

O=C(CN1CCN(Cc2ccc3c(c2)OCO3)CC1)N1c2ccccc2Sc2ccccc21
inactive: [12] | [10] | [11]

Cc1cccc(C)c1NC(=O)CN1CCCC1
inactive: [12] | [10] | [11]

CCOC(=O)c1c(N)sc2c1CCN(Cc1ccccc1)C2
inactive: [12] | [10] | [11] | [6]

N/C(=N\N=C\c1ccc(Cl)cc1)N/N=C/c1ccc(Cl)cc1
inactive: [12] | [10] | [11] | [6]

COc1ccccc1N1CCN(CCCCNC(=O)c2ccc(-c3ccc(C(C)=O)cc3)cc2)CC1
inactive: [12] | [10] | [11]

CCCCCCCCCCC[C@@H](C[C@@H]1OC(=O)[C@H]1CCCCCC)OC(=O)[C@H](CC(C)C)NC=O
inactive: [12] | [10] | [11]

CC(C)n1c(/C=C/[C@@H](O)C[C@@H](O)CC(=O)O)c(-c2ccc(F)cc2)c2ccccc21
inactive: [12] | [10] | [11] | [6]

CN1CCC[C@@H]1CCO[C@](C)(c1ccccc1)c1ccc(Cl)cc1
inactive: [12] | [10] | [11]

Cc1ccc(O)c([C@H](CCN(C(C)C)C(C)C)c2ccccc2)c1
inactive: [12] | [10] | [11]

CCNC(=O)/C=C/c1cccc(Br)c1
inactive: [12] | [10] | [11]

NS(=O)(=O)c1ccc(Cl)c(S(N)(=O)=O)c1
inactive: [12] | [10] | [11] | [6]

CN1CCN(CCC(=O)N2c3ccccc3Sc3ccc(C(F)(F)F)cc32)CC1
inactive: [12] | [10] | [11]

CCCCOC(=O)CC(CC(=O)OCCCC)(OC(C)=O)C(=O)OCCCC
inactive: [12] | [10] | [11] | [6]

OC[C@H]1O[C@@H]2O[C@H]3[C@H](O)[C@@H](O)[C@@H](O[C@H]4[C@H](O)[C@@H](O)[C@@H](O[C@H]5[C@H](O)[C@@H](O)[C@@H](O[C@H]6[C@H](O)[C@@H](O)[C@@H](O[C@H]7[C@H](O)[C@@H](O)[C@@H](O[C@H]8[C@H](O)[C@@H](O)[C@@H](O[C@H]1[C@H](O)[C@H]2O)O[C@@H]8CO)O[C@@H]7CO)O[C@@H]6CO)O[C@@H]5CO)O[C@@H]4CO)O[C@@H]3CO
inactive: [12] | [10] | [11] | [6]

C[N+]1(CC2COC(c3ccccc3)(C3CCCCC3)O2)CCCCC1 (stereo not given)
inactive: [12] | [10] | [11]

CC(=C(CCOC(=O)C(C)C)SSC(CCOC(=O)C(C)C)=C(C)N(C=O)Cc1cnc(C)nc1N)N(C=O)Cc1cnc(C)nc1N
inactive: [12] | [10] | [11] | [6]

CC(C)(Cc1c[nH]c2ccccc12)NCC(O)COc1ccccc1C#N (stereo not given)
inactive: [12] | [10] | [11]

CO[C@H]1C=CO[C@@]2(C)Oc3c(C)c(O)c4c(O)c(c(/C=N/N5CCN(C)CC5)c(O)c4c3C2=O)NC(=O)/C(C)=C\C=C[C@H](C)[C@H](O)[C@@H](C)[C@@H](O)[C@@H](C)[C@H](OC(C)=O)[C@@H]1C
inactive: [12] | [10] | [11] | [6]

NS(=O)(=O)Cc1noc2ccccc12
inactive: [12] | [10] | [11]
